Among all 650,000 compounds or so, about 6,800 (1%) were called active. The entries come from a sample that favours actives as a whole. Unmarked numbers belong to inactive results. Cut-off read from the data, not from the text of the source: active = activation above about 4.9%; inactive = the rest.
Molecular target: G-protein coupled receptor 151 (Homo sapiens) (UniProt Q8TDV0)
Assay: activators of human GPR151, primary screen, cell-based, PathHunter beta-arrestin, luminescence (AID 1508602);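 note: 0% = median of compound wells and 100% = cells with positive control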
Settings: PathHunter beta-arrestin GPR151 cells, at 11.2 µM, hits give high values

Chain of G-protein coupled receptor 151 (Homo sapiens) (Q8TDV0 whole entry, looked up): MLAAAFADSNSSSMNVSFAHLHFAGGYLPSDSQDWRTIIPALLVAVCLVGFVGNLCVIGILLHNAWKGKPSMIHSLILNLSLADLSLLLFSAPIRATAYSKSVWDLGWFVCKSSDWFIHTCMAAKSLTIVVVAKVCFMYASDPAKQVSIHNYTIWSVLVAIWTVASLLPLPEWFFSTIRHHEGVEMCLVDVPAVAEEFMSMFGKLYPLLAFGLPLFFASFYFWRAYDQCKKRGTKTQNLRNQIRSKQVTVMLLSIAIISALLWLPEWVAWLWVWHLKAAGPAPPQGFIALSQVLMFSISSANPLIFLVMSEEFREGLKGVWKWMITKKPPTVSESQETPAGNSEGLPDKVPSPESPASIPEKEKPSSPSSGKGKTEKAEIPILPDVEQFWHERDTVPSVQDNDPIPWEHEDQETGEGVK

SMILES	activation
Cc1ccc(NC(=O)CSc2nnc(-c3ccc(N)cc3)n2C)cc1Cl	5.78% (active)
CC(C)CNC(=O)C(C)N(c1ccccc1)S(C)(=O)=O (stereo not drawn)	1.91%
CCOc1ccccc1CNCC(C)O (stereo not drawn)	-1.22%
COc1ccc(-c2cc(C(=O)Nc3cc(Cl)ccc3O)no2)cc1OC	0.999%
COc1cn2c(cc1=O)C(=O)N(CCNC(=O)c1cccc(F)c1)CC2	0.552%
O=C(Nc1ccc(NC(=O)c2cccc3c(Br)cccc23)cc1)c1ccco1	34.7% (active)
O=C(CC1C(=O)NCCN1C(=O)c1ccc([N+](=O)[O-])cc1)Nc1cccc(Cl)c1 (stereo not drawn)	7.94% (active)
Nc1[nH]c(=O)[nH]c(=O)c1N=Nc1cccc(Br)c1	-1.15%
Oc1ccc(Cn2cc[nH]c2=S)cc1	8.86% (active)
Cc1nc(N2CCCC2C(=O)N2CC3CCC2C3)nc2ccccc12 (stereo not drawn)	0.0962%
O=C1CC(N2CCN(c3ccc(Cl)cc3)CC2)C(=O)N1c1ccc(Cl)c(Cl)c1 (stereo not drawn)	-0.621%
COc1ccc2c(c1)C(Cc1csc(C)n1)(c1ccc(F)cc1)C(=O)N2 (stereo not drawn)	0.748%
CCN1CCN(c2cc(Nc3cc(OC)c(OC)c(OC)c3)c3c4c(onc24)-c2ccccc2C3=O)CC1	-0.784%
Cc1ccccc1C(=O)NNC(=O)c1ccc(NC(=O)C(C)C)cc1	1.54%
Cc1ccc(C2CC(c3cccs3)=NN2C(=O)CSc2nnc(CNC(=O)c3cccs3)n2Cc2ccccc2)cc1 (stereo not drawn)	-0.904%
CCOC(=O)c1cnc2c(C)cc(Cl)cc2c1Nc1cccc([N+](=O)[O-])c1	-1.43%
O=C(CC1C(=O)NCCN1Cc1ccc2ccccc2c1)NCCCn1cccn1 (stereo not drawn)	5.94% (active)
Cc1ccc(NC(=O)CCn2c(=O)oc3ccccc32)cc1Cl	10.6% (active)
CC(O)CNc1ncnc2c1c(-c1ccccc1)cn2-c1ccc(Cl)cc1 (stereo not drawn)	-0.64%
O=C(Cc1ccc(Cl)cc1)NCc1nnnn1C1CCCCC1	-1.64%

SMILES	activation
CCSc1c(O)cnn(-c2ccccc2)c1=O	0.94%
CC(C)CNC(=O)c1ccccc1NC(=O)c1ccc([N+](=O)[O-])cc1	1.87%
O=C(NCc1nnc(SCC(=O)N2N=C(c3cccs3)CC2c2ccc(F)cc2)n1Cc1ccccc1)c1cccc(F)c1 (stereo not drawn)	5.02% (active)
Oc1ccc(-c2cnc3ccc(NC4CCOCC4)nn23)cc1	-0.504%
Cc1ccc(C(=O)NCc2nc3nc(C)cc(C)n3n2)cc1	0.459%
COC(=O)c1ccc(-c2cnc3ccc(NCCCO)nn23)cc1	0.0841%
COCCn1c(C)cc(C(=O)CSc2nnc3scc(-c4ccc(C)cc4)n23)c1C	1.12%
CCOC(=O)CSc1nc2sc(C(=O)OCC)c(C)c2c(=O)n1Cc1ccccc1	2.6%
COc1ccc(/C(=N/C(N)=S)Nc2ccccc2)cc1	-0.629%
COc1cccc(-c2nnc(SCC(=O)NCc3ccccc3)o2)c1	-0.0263%
CCc1ccc(-c2nc(CSCC(=O)NC(C)(C)C)c(C)o2)cc1	-0.321%
CCOC(=O)CCC(=O)OC(C(=O)c1ccccc1)c1ccccc1 (stereo not drawn)	0.912%
NC(=O)Cn1c(=O)n(CCCCC(=O)NCCc2ccccc2)c(=O)c2ccccc21	-0.245%
COC(=O)CCC(=O)Nc1ccc(S(=O)(=O)N2CCOCC2)cc1	-0.0636%
C#CCN=Cc1c(O)n(CC)c(=S)n(CC)c1=O	-0.872%
COc1cccc(C(=O)Nc2sc3c(c2C(N)=O)CCCCCC3)c1	6.65% (active)
COc1cc(Nc2ccnc(Nc3ccc(N4CCOCC4)cc3)n2)cc(OC)c1OC	5.76% (active)
Cc1[nH]c2ccccc2c1C(=O)CN1CCN(c2ccccc2)CC1	-0.808%
O=C(Nc1ccc(S(=O)(=O)Nc2ncccn2)cc1)c1cncc(Br)c1	-0.902%
Cc1ccccc1-n1c(SCC#N)nc2c(sc(=S)n2-c2ccccc2C)c1=O	-0.0279%

SMILES	activation
O=C1COc2cc(S(=O)(=O)CCC(=O)N3CCN(c4ccccc4F)CC3)ccc2N1	0.891%
COC(Cn1c(=S)[nH]c2cc3ccccc3cc2c1=O)OC	0.597%
CC(C)C[C@@H]1NC(=O)[C@@H]2C[C@H](NCc3cn(C)nc3-c3ccccc3)CN2C1=O	2.5%
CN(C)S(=O)(=O)Nc1ccc(N2CCC(NCc3cc4ccccc4[nH]3)CC2)cc1	-0.741%
Brc1cccc(-c2cnc3ccc(NC4CCOCC4)nn23)c1	-0.245%
Nc1cc(=O)nc(SCC(=O)Nc2nccs2)n1-c1ccc(F)cc1	5.12% (active)
Cc1ccc(/C=N/Nc2nc3c(c(=O)[nH]c(=O)n3C)n2CC(O)COC(C)C)cc1 (stereo not drawn)	-0.049%
COc1ccc(CC(=O)Nc2ccc(C(=O)Nc3ccccc3C(=O)O)cc2)cc1	1.57%
COc1ccc(CCN(C(C)=O)C2CC(=O)N(c3ccc(Cl)cc3)C2=O)cc1 (stereo not drawn)	2.31%
O=C(Nc1cccc(Oc2ccc(C(=O)O)c(C(=O)O)c2)c1)c1cccs1	-1.23%
COCCN1C(=O)CC(CC(=O)NCc2nc3ccccc3[nH]2)(c2ccccc2C)C1=O (stereo not drawn)	6.75% (active)
O=C(COc1ccc(Cl)cc1)Nc1ccc(F)c(F)c1	0.102%
Cc1ccc2c(c1)N(CC(=O)N(Cc1ccccc1)Cc1ccc3c(c1)OCO3)C(=O)CO2	1.35%
O=C(NC(=S)Nc1ccc(-c2nc3ncccc3o2)cc1)c1ccc(I)cc1	-0.544%
CCOc1ccccc1/C=C1/NC(=S)NC1=O	0.436%
O=S(=O)(c1cccs1)N1CCc2nc(-c3cccnc3)nc(N3CCCCC3)c2C1	0.747%
O=C1NCCN(Cc2ccc(-c3ccccc3)cc2)C1CC(=O)N1CCCCC1 (stereo not drawn)	12.2% (active)
CC(O)Cn1c(N(C)C)nc2c1c(=O)[nH]c(=O)n2C (stereo not drawn)	-0.989%

From PubChem BioAssay AID1508602 (The Scripps Research Institute Molecular Screening Center, 2020)
